Bioassay records (PubChem BioAssay)
TDP1 cell CPT: growth inhibition of DT40 Tdp1-/-;hTDP1 cells with camptothecin (screen for TDP1 inhibitors); chicken DT40 Tdp1-/-;hTDP1 cells + 20 nM CPT, ATP luminescence, 48 h; Potency, µM (top dose mostly 46.2 µM), for inactives: at the highest dose activity change, negative = growth inhibition, usual class: inhibitors; 12% of 420,000 active; AID 686979; also: potency is read from the fitted curve at half-maximal effect; nearly all actives have a fitted effect of over 55% in size
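Chicken DT40 Tdp1-/- cells complemented with human TDP1, 400 cells/well, exposed to compounds plus 20 nM camptothecin for at least 48 h at 37 C; viability read as ATP content by CellTiter-Glo luminescence.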
HT1080-NT tox: kills 2HG-producing HT-1080-NT fibrosarcoma cells. HT-1080-NT fibrosarcoma viability, CellTiter-Glo ATP luminescence, 48 h. Potency, µM (titrated, usually from 46.1 µM), for the others: at the highest dose activity, negative = less viability, most hits filed as cytotoxic. 1.6% of 360,000 active. AID 686970;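 also: NT is the 2HG producing partner of a matched IDH1 knockdown line; potency is read from the fitted curve at half-maximal effect; 0% = DMSO-treated cells and -100% = media-only wells without cells; nearly all actives have a fitted effect of over 55% in size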
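Viability by CellTiter-Glo luminescence after 48 h compound exposure at 37C of HT-1080-NT cells (750/well, RPMI, 5% FBS). % activity scaled between DMSO wells and medium-only wells, then curve-fitted and categorized by curve class.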
IL-1B inflam inh: blocks inflammasome-driven IL-1 beta release | THP-1 LPS/ATP IL-1B secretion, AlphaLISA, 16 h; hits give low values | activity change, % at 57.5 µM | 4.7% of 360,000 active; in the data active = activity change below about -50%; inconclusive = mostly about -30% to -49%
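Secreted IL-1B measured by AlphaLISA bead assay after 16 h compound exposure of THP-1 cells; compounds (final up to 57.5 uM) added 1 h before LPS (250 ng/mL) and ATP (1.25 mM) stimulation; lower signal means less secretion.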
DT40 TDP1 no CPT: qHTS for Inhibitors of human tyrosyl-DNA phosphodiesterase 1 (TDP1): qHTS in cells in absence of CPT; Potency, µM (doses to about 46.2 µM), for the others: at the highest dose activity change, negative = growth inhibition, actives largely listed as inhibitors; DT40 Tdp1-/- hTDP1 cells, no CPT, ATP luminescence, 48 h; 15% of 420,000 active; also: potency is read from the fitted curve at half-maximal effect; nearly all actives have a fitted effect of over 55% in size
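Camptothecin absent (DMSO only). Human TDP1-complemented DT40 knockout cells, 400 cells/well, 37 °C for minimum 48 hr; ATP measured via CellTiter-Glo, 30 min dark incubation, luminescence.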
HT1080 IDH1KD tx: toxicity to HT-1080 IDH1 knockdown cells (counter line); AID 686971; Potency, µM (doses to about 46.1 µM), for inactives: at the highest dose activity, negative = toxicity, hits mostly cytotoxic; HT-1080 IDH1 knockdown viability, ATP luminescence, 48 h; 2% of 360,000 active;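 also: potency is read from the fitted curve at half-maximal effect; 0% = DMSO wells and -100% = cell-free medium wells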
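Viability of IDH1-knockdown HT-1080 fibrosarcoma cells was assessed by CellTiter-Glo after 48 h at 37 °C with titrated compound; concentration-effect curves were classified by fit quality and response size.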
* marks the source's active call; other numbers are inactive results; ? = inconclusive; . = no result shown. An excerpt weighted towards active compounds, which were near 19% of everything screened. Unless noted, calls follow the shape of the dose curve; as a rule, active = well fitted curve in the direction sought with a large enough effect; inconclusive = small, poorly fitted or top-dose-only effect, or another doubt; inactive = no such curve, though single readings can be large; an effect the other way counts as inactive or inconclusive. Unless noted, % is scaled to controls: 0 for no effect and ±100 for the full control effect.

SMILES	TDP1 cell CPT	HT1080-NT tox	IL-1B inflam inh	DT40 TDP1 no CPT	HT1080 IDH1KD tx
COC(=O)CCNC(=O)Cc1c(C)n(C(=O)c2ccc(Cl)cc2)c2ccc(OC)cc12	?	-28.2%	22.3	?	-0.9%
CCN(CC(=O)Nc1c(F)cccc1F)C(=O)c1ccc2c(c1)OCCO2	8.9%	-4.0%	-11.6	1.8%	-4.2%
O=C(N/N=C/c1ccc2c(c1)OCO2)c1cc2ccccc2o1	4.9%	1.3%	22.8	21.6%	-2.4%
CCOC(=O)c1c[nH]c2c([N+](=O)[O-])cc(OC)cc2c1=O	7.31µM*	-12.8%	1.1	16.4µM*	?
CCCCCCNc1c([N+](=O)[O-])c(=O)sc2ccccc12	?	?	37.5	?	-12.6%
O=C(O)c1ccc2c(c1)c1c3n2CCNC3CCC1 (stereo not given)	8.1%	3.5%	0.6	-4.7%	3.1%
O=C(NCCN1CCCC(O)C1)c1cc(COc2cccc(C(F)(F)F)c2)on1 (stereo not given)	-25.5%	-14.9%	19.6	?	4.7%
CC(C)Oc1ccc(CN2CCCC(CO)(Cc3ccccc3)C2)cc1CO (stereo not given)	29.1µM*	-22.9%	-53.7*	?	-16.2%
CCn1c(=O)cc(OCC(=O)N(C)c2cc(Cl)ccc2C)c2ccccc21	20.6µM*	.	.	23.1µM*	.
O=S(=O)(c1ccc(Cl)cc1)N1CCN(c2ncnc3sccc23)CC1	6.51µM*	?	?	5.8µM*	?
Cc1ccc(-n2nc3ccc(NC(=S)NC(=O)/C=C/c4ccco4)cc3n2)cc1	-11.9%	17.2%	26.1	-5.1%	21.8%
C[C@H]1CN=C(Nc2ccccc2)N1CCCC1CCCC1	18.4µM*	-11.5%	?	16.4µM*	-8.8%
O=C(NCc1cccnc1)C(=O)NCC(c1ccco1)N1CCN(c2ccc(F)cc2)CC1 (stereo not given)	23.1µM*	-0.4%	6.5	16.4µM*	-4.2%
Cc1cc(C)cc(OCC(=O)Nc2ccc(Cl)c(-c3nc4ncccc4o3)c2)c1	18.4µM*	.	.	?	.
CCCCn1c(N)c(N(CC(C)C)C(=O)CSCc2ccc(Cl)c(Cl)c2)c(=O)[nH]c1=O	-8.5%	-13.3%	-56.3*	-13.6%	-11.5%
NCCCC[C@H]1CNC(=S)N1CCc1cc(C(F)(F)F)cc(C(F)(F)F)c1	?	-19.9%	-50.9*	?	-13.0%
CCOC(=O)C1(Cc2ccccc2)CCCN(C(=O)COc2ccccc2OC)C1 (stereo not given)	23.1µM*	-3.4%	-7.1	13µM*	0.2%
CCOC(=O)C(NCCOC)(NC(C)=O)C(F)(F)F (stereo not given)	36.8%	3.3%	20.3	10.5%	12.0%
CC(=O)N1Cc2cc(N)ccc2Oc2ccccc21	0.3%	-0.9%	17.4	-7.4%	4.1%
O=C(Nc1ccc(S(=O)(=O)Nc2ncccn2)cc1)C1COc2ccccc2O1 (stereo not given)	1.0%	12.3%	-8.0	-8.9%	-11.2%
Fc1ccc2c(c1)/C(=N/Nc1ccccn1)CCS2	4.8%	-21.8%	11.9	-23.5%	-12.6%
COc1ccc(C(=O)c2c(C(F)(F)F)oc3c2C(=O)c2ccccc2C3=O)cc1	4.61µM*	7.31µM*	?	7.31µM*	6.51µM*
CCC(CC)n1c(C)cc(=O)n1C(CC)CC	-2.9%	15.5%	7.2	4.0%	19.4%
